Source: PubChem BioAssay (The Scripps Research Institute Molecular Screening Center)
TEAD-YAP inh = TEAD-YAP interaction inhibition, primary screen, TEAD-YAP interaction inhibitor project, luminescence, HEK-TIYL cells. AID 1259422, 2018. actives 1.4% (n = 640,000). inhibition, % at 9.12 µM. TEAD-Gal4/YAP UAS-luciferase luminescence; in the data active = inhibition above about 32%
MITF inh = MITF inhibitors, primary screen, biochemical, AlphaScreen, human. Microphthalmia-associated transcription factor (Homo sapiens), O75030. AlphaScreen MITF homodimerization, bead proximity signal. inhibition, % at 2.6 µM. actives 0.91% (n = 650,000). AID 1259374, 2018; in the data active = inhibition above about 50%
Target sequence (O75030 whole entry, looked up): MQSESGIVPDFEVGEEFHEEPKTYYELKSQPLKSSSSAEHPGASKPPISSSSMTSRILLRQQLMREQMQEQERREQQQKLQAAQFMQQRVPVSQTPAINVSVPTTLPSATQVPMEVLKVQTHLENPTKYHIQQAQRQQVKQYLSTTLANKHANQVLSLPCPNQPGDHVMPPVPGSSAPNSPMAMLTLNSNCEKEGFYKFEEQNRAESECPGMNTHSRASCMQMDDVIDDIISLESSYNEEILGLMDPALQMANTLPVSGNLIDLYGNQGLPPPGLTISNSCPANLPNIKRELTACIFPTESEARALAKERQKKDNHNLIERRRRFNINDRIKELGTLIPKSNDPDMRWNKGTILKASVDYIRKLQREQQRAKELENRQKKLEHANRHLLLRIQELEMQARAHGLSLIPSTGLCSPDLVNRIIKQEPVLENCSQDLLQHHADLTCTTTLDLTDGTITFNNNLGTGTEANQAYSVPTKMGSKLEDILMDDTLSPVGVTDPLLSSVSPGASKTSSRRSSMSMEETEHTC
FBW7 act = FBW7 E3 ligase activators, primary screen, biochemical, AlphaScreen, human; F-box/WD repeat-containing protein 7 (Homo sapiens), Q969H0; AlphaScreen FBW7–phospho-cyclin E peptide binding, activator screen; normalized activity (activation), % at 26.1 µM; actives 0.13% (n = 650,000); in the data active = normalized activity above about 1.9%;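 also: purified mutant Fbw7 with reduced substrate affinity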
GPR151 ag = activators of human GPR151, primary screen, cell-based, PathHunter beta-arrestin, luminescence. G-protein coupled receptor 151 (Homo sapiens), Q8TDV0. PathHunter beta-arrestin GPR151 cells. activation, % at 11.2 µM. actives 1% (n = 650,000). AID 1508602, 2020; in the data active = activation above about 4.9%
Hits are given with their value; . = inactive; ! = a repeat was not active. The list is not random: actives were taken first. Their share in the collection is about 3.5%.

SMILES | TEAD-YAP inh | MITF inh | FBW7 act | GPR151 ag
COc1cccc(CC(C2CCN(Cc3ccccn3)CC2)N(C)C(=O)c2ccco2)c1 (centres undefined) | . | . | . | .
Cc1sc2nc(C(C)C)n3c(=S)[nH]nc3c2c1C | 54.7 | . | . | .
S=C(Nc1ccc(Cl)cc1)N(Cc1ccccn1)Cc1ccccc1Cl | . | . | . | .
CCOc1ccc(NC(=O)c2ccc(F)c(S(=O)(=O)N(Cc3ccco3)CC3CCCO3)c2)cc1 (centres undefined) | 46 | . | . | .
CCOC(=O)C1=C(C)N=c2s/c(=C\c3ccc(OC)cc3)c(=O)n2C1c1ccccc1OC (centres undefined) | . | . | . | .
CC1(C)CC(N2CCCC2)=CC(=[N+]2CCCC2)C1 | 52 | . | . | .
COc1ccc(NS(=O)(=O)c2cc(NC(=O)CNC(C)=O)ccc2N2CCCC2)cc1 | 39 | . | . | .
CCN(CC)c1cc(-c2ccc(F)cc2)nc(-c2ccccn2)n1 | 53 | 58 | . | .
c1ccc(CNc2nc(-c3ccccc3)nc3c2ncn3-c2ccsc2)cc1 | . | . | . | .
CCC(=O)Nc1ccc2oc(-c3cccc(C)c3)nc2c1 | 82.1 | . | . | .
CCCCOC(=O)c1ccc(NC(=O)COc2ccc(Cl)cc2Cl)cc1 | . | . | . | .
CNC(=O)c1ccccc1Nc1cc(Nc2ccc(N3CCOCC3)cc2OC)ncc1Br | . | . | . | .
OC(CNCC(O)c1ccccc1)c1ccccc1 (centres undefined) | . | . | . | .
COc1ccc(CN2CCN(C/C=C/c3ccccc3)CC2)cc1 | . | . | . | .
O=[N+]([O-])c1ccc(N2CCc3ccccc3C2)c([N+](=O)[O-])c1 | . | . | . | .
CCN(CC)c1ccc(/C=C/c2nc3ccccc3s2)cc1 | 64 | . | . | .
COc1ccc2[nH]c(=O)c(CN(CCCN(C)C)C(=O)NC3CCCCC3)cc2c1 | . | . | . | .
COc1ccccc1C1C2CN(Cc3ccccc3)CC=C2C(C#N)=C(N)C1(C#N)C#N (centres undefined) | . | . | 1.9 | .
COc1ccc(COC(=O)C2=C(C)NC3=C(C(=O)CC(C)(C)C3)C2c2ccccc2)cc1 (centres undefined) | . | . | 2.6 | .
Cc1cncc2cccc(NC3CCCN(C(=O)C(O)c4ccc(F)cc4)C3)c12 (centres undefined) | 45 | . | . | .
CC(C)c1ccccc1OCC(=O)Nc1nccs1 | . | . | . | .
COc1ccc(S(=O)(=O)N2CCCC(C(=O)Nc3c4c(nn3C)CCC4)C2)cc1 (centres undefined) | . | . | . | .
Cc1cc(C(=O)N=c2sc3cc4c(cc3n2C)OCCO4)n(C)n1 | . | . | . | .
O=C(NCC(c1ccc2c(c1)OCO2)N1CCOCC1)C(=O)Nc1ccc(F)cc1 (centres undefined) | . | . | . | .
c1ccc(N2CCN(c3nc(NC4CC4)c4ncn(-c5ccsc5)c4n3)CC2)nc1 | 48.5 | . | . | .
SMILES | TEAD-YAP inh | MITF inh | FBW7 act | GPR151 ag
CCC1CCc2c(sc(NC(=O)c3ccc(OC)cc3)c2C(N)=O)C1 (centres undefined) | . | . | . | .
COc1ccccc1N1CCN(C(=O)COc2ccc(Br)cc2C)CC1 | 49.2 | . | . | .
O=C(COc1ccc(Br)cc1Cl)N1CCCCC1 | . | . | . | .
Cc1nc(C)n(-c2ccc(Nc3nc(-c4cnn(C)c4)cc(N(C)C)n3)cc2)n1 | 33 | . | . | .
Cc1cnc2c(c1)N1CCC2CC1 | . | . | . | .
COC(CNc1cc(-c2ccccc2)nc(-c2ccccn2)n1)OC | 48.1 | . | . | .
O=C(COc1ccc(Br)cc1)Nc1ccc2oc(=O)ccc2c1 | . | . | . | .
CC1CCC(=NNC(=O)c2ccccc2O)CC1 (centres undefined) | . | . | . | .
Cc1ccc(NC(=O)CN2CCC(C(=O)NCc3ccccn3)CC2)cc1 | . | . | . | .
O=C(c1ccccc1)N1CCN(c2nc3ccccc3s2)CC1 | . | . | . | .
COc1ccc(S(=O)(=O)N2CCN(Cc3cc(OC)ccc3OC)CC2)cc1 | . | . | . | .
O=C(Cc1cccs1)N/N=C\C=C\c1ccccc1 | . | . | . | .
Brc1ccc(-c2cn3c4ccccc4nc3n2CCCNC2CCCCC2)cc1 | . | . | 6.2 | .
COc1ccccc1N1CCN(C2CCCN(S(=O)(=O)c3ccc(C)cc3)C2)CC1 (centres undefined) | . | . | . | .
c1ccc(-n2cnc3c(Nc4ccc(N5CCOCC5)cc4)nc(Nc4cccnc4)nc32)cc1 | 41 | . | . | .
CCc1ccc2nc(N3CCCC(C(=O)O)C3)sc2c1 (centres undefined) | 58 | . | . | .
CC1=C(C#N)C(c2cccc(Cl)c2Cl)C(C#N)=C(C)N1 | . | . | . | .
Cc1ccc(NC(=O)c2ccc([N+](=O)[O-])cc2Cl)c(C)c1 | . | . | . | .
CC1(C)CC(=O)C=C(NNC(=O)COc2ccccc2)C1 | . | . | 1.9! | .
Cc1ccc(NC(=O)c2n[nH]c3ccccc23)cc1 | 45.0 | . | . | .
CC(C)C(NC(=O)c1ccccc1NC(=O)c1ccccc1)C(=O)N1CCCCC1 (centres undefined) | . | . | . | .
CCOC(=O)N1CCN(C(=O)c2cc(-c3ccncc3)nc3ccccc23)CC1 | 52 | . | . | .
Cc1cccc(C(=O)Nc2c(C(=O)N3CCN(C)CC3)cnn2-c2ccccc2)c1 | . | . | 2.3 | .
CC1CCC/C(=C/Nc2ccc(N(C)C)cc2)C1=O (centres undefined) | . | . | . | .
CC1CC2(C)Oc3ccccc3CC2C(C)C1CNCCCN(C)C (centres undefined) | 38 | . | . | .
SMILES | TEAD-YAP inh | MITF inh | FBW7 act | GPR151 ag
Cc1nc(C)n(-c2ccc(Nc3nccc(-c4cccc(-n5ccnn5)c4)n3)cc2)n1 | 44 | . | . | .
CC1=CC(=O)C(N2CCC(Cc3ccccc3)CC2)=CC1=O | . | 60 | . | .
COc1cc([N+](=O)[O-])cc(/C=N/NC(=O)c2ccccc2[N+](=O)[O-])c1O | . | 65.3 | . | .
c1ccc(-c2cn3nc4c(nc3n2)CCCC4)cc1 | 85 | . | . | .
O=c1[nH]c(CN2CCOCC2)nc2scc(-c3cccs3)c12 | . | . | . | .
CCCCCOc1ccccc1/C=C1/C(=O)ON=C1c1ccccc1 | . | 62.5 | . | .
COc1ccc(CCNC(=O)c2nnn(-c3ccc4c(c3)OCCO4)c2N)cc1OC | 65 | . | . | .
COC(=O)c1sc2ccccc2c1NC(=O)c1ccc(C(=O)c2ccccc2)cc1 | . | . | . | .
CCOC(CNC(=O)c1c[nH]c2ccc(S(=O)(=O)N3CCc4ccccc43)cc2c1=O)OCC | . | . | . | .
O=C(O)CCNCc1ccccc1F | . | . | . | .
Cc1c(C(=O)N/N=C/c2ccc(O)cc2O)nnn1-c1nonc1N | 75 | . | . | .
